In all, about 33,000 sequences were measured (“E-score (-0.5 to 0.5)”: median about -0.017, highest 2% from about 0.3 on). This excerpt belongs to a sample that is enriched for the highest values.
biological target: T1, Sut1 (UniProt P53032); test: PBM E-score (8-mer binding enrichment) (E-score (-0.5 to 0.5)); higher = stronger / more preferred TF binding; conditions: protein concentration: 200 nM; construct: GST-full length
T1 sequence: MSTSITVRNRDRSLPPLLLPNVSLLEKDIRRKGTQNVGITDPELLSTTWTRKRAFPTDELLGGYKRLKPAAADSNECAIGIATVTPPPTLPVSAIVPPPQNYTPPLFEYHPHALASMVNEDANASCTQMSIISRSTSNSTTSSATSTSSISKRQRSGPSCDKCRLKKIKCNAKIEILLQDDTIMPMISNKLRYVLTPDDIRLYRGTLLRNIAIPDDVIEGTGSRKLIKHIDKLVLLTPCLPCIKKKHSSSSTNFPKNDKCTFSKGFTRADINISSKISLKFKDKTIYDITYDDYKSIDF
Summary of the method: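 Using PURExpress in vitro transcription/translation, GST-tagged yeast transcription factors were made in full-length or DNA-binding-domain form. These were applied at about 100-200 nM to double-stranded universal all-10-mer Agilent arrays, and bound protein was detected with fluorescent anti-GST. Scans were normalised with masliner before the Universal PBM Analysis Suite assigned E-scores to ungapped eight-base words pooled with their reverse complements.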

Point of comparison: ATTTTATC, “PBM E-score” value 0.321. Against it:
- CTTCGGAA — higher, 0.335
- GTTCGGAA — lower, 0.289
- CTTCGGTA — lower, 0.0563
- CTTCGGGC — lower, -0.277
- CTTCGGAC — higher, 0.405
- CTTCGGCC — lower, -0.00176
- CGCGACAG — lower, -0.283
- TGGCGACA — lower, -0.207
- GATTCGGC — lower, 0.0544
- CATTCGGA — higher, 0.392
- GATTCGGA — higher, 0.385
- TATTCGCA — lower, 0.0506
- GATTCGCA — lower, 0.113
- CATTCGGG — lower, -0.0375
- TATTCGGA — higher, 0.352
- AATTCGGA — higher, 0.396
- CATTCGGC — lower, -0.0155
- AATTCGGG — lower, 0.17
- AATTCGGC — lower, -0.0483
- TATTCGAA — lower, 0.0804
- GCGGGAGC — lower, -0.162
- CCGCGAAC — lower, 0.0271
- ATCTAGGG — lower, -0.097
- CAGCCCGA — lower, -0.211
- ACAGGACC — lower, -0.108
- CGGCCCAA — lower, -0.116
- CGTTGACC — lower, -0.224
- TGAAAGCA — lower, 0.148
- AGTAATTC — lower, 0.307
- ATTAATTC — lower, 0.298
- ATTAATTG — lower, 0.187
- AGTAATTG — lower, 0.0745
- ATTAATTA — lower, 0.188
- CGTAATTC — lower, 0.0414
- CGACAGCA — lower, -0.0542
- TGATCGCA — lower, -0.221
- CATGAGCC — lower, -0.195
- GAATTCAC — lower, 0.0262
- GAGAAGGA — lower, -0.0992
- AAGTCCTC — lower, 0.0867
- AAGTCCAT — lower, 0.0246
- ACGTCCGC — lower, -0.121
- AAGTCCCT — lower, -0.131
- AAGTCCGT — higher, 0.487
- AAGTCCGC — higher, 0.486
- TCCTTCGA — lower, 0.11
- GAATATGC — lower, 0.0981
- GCCCGCAA — lower, -0.0979
- ACATCGCA — lower, -0.067
- CAGGCCTA — lower, -0.108
- GCTATCAA — lower, 0.119
- ATGTTGGC — lower, -0.0785
- GCGGCCCA — lower, 0.00935
- AGTTAGCC — lower, 0.177
- GGAACTCC — higher, 0.356
- GGAACTAC — lower, -0.062
- CGAACTCG — lower, -0.0661
- AGAACTCC — lower, 0.31
- CTAACTCC — lower, 0.221
- ATAACTCG — lower, 0.149
- ATAACTCC — higher, 0.365
- CGAACTCC — higher, 0.391
- GGAACTCA — lower, -0.0534
- CGAACTCA — lower, -0.0187
- AGAACTCT — lower, 0.07
- AGAACTCG — lower, -0.03
- AGCTGCAG — lower, 0.0539
- TCCATAGA — lower, 0.00973
- CAGTTCTA — lower, -0.125
- CGAGAATC — lower, 0.0357
- CTGCAAGA — lower, -0.136
- AAGCCTGA — lower, -0.208
- ACAACAGT — lower, 0.0455
- AAGGGTCT — lower, -0.114
- TAACTTAA — lower, 0.246
- CAACCCGG — lower, -0.157
- AACCCCCG — lower, -0.193
- CAACCCCC — lower, -0.266
- AAACCCCC — lower, -0.346
- CAACCCCG — higher, 0.355
- AAACCCCG — higher, 0.441
- ACGGTATA — lower, -0.115
- AAACTAAC — lower, 0.27
- AAAGTTCT — lower, 0.149
- GGGCGTGA — lower, -0.182
- GCCCCGAA — lower, 0.184
- ACCCCGAA — higher, 0.332
- AACCCGAT — lower, -0.0428
- ACCCCGAC — lower, 0.273
- AACCCGAG — lower, 0.0811
- CCCCCGAA — lower, -0.0826
- CCCCCGAG — lower, -0.343
- ACCCCGAG — higher, 0.382
- ACCCCGAT — higher, 0.342
- GGGCGAAA — lower, 0.0444
- AATCGCAT — lower, 0.0231
- CGCACATC — lower, -0.156
- GAGTTCAA — lower, 0.152
- GGATCAGA — lower, -0.0639
- GTGGGGAA — lower, 0.0142
- GGCTGGAC — lower, -0.278
- ACTCCGTC — higher, 0.48
- CCTCCGTC — lower, -0.0539
- ACTCCGTG — higher, 0.473
- ATTCCGTG — lower, 0.273
- CCTCCGTA — lower, 0.0232
- ATTCCGTC — lower, 0.143
- ACTCCGTA — higher, 0.478
- AATCCGTG — lower, -0.153
- GCTCCGTA — lower, 0.291
- CGGTGAGA — lower, 0.0413
- AGGTTAGG — lower, -0.0421
- ACCAACCG — lower, 0.0755
- GGACAGTA — lower, 0.184
- ACCCTTAC — lower, -0.129
- GGAAGCCC — lower, -0.0417
- CTTTTACC — lower, 0.149
- ATTTTATG — lower, 0.13
- CTTTTATC — lower, 0.26
- ATTTATCC — higher, 0.33
- AATTTACC — lower, 0.143
- ATTTATCG — lower, 0.191
- ATTTTACC — higher, 0.352
- ATTTATCA — lower, 0.229
- ATTCATGA — lower, -0.0184
- AGACCAAA — lower, 0.026
- CCCGATTC — lower, 0.0897
- CCAGAAAC — lower, -0.0561
- CTACAAAC — lower, 0.0828
- ATACAAAT — lower, 0.312
- ATACAATC — lower, 0.236
- GTACAAAC — lower, 0.0652
- CTACAATA — lower, 0.181
- ATACAAAG — lower, 0.119
- ATACAAAA — lower, 0.288
- ATACAATA — lower, 0.299
- ATACAAAC — lower, 0.298
- TCAGGACA — lower, -0.0448
- ACCCGCCT — lower, -0.184
- ACTGGATC — lower, -0.0162
- AATCTCTG — lower, -0.129
- AACTCCCC — lower, -0.0339
- CCCTCCGC — lower, -0.318
- CACTCCGC — higher, 0.367
- CACTCCGG — higher, 0.476
- AACTCCGC — higher, 0.492
- GACTCCTC — lower, 0.0705
- CACTCCTG — lower, -0.0764
- ACCTCCGC — lower, -0.104
- CACTCCTC — lower, -0.176
- GACTCCGC — higher, 0.429
- GACTCCAC — lower, 0.0104
- CACTCCCG — lower, -0.0356
- AAGCACGC — lower, -0.122
- CACGGTAA — lower, 0.0752
- CTTCCATA — lower, 0.00613
- CTCATAGC — lower, -0.0832
- CCCCAGGC — lower, -0.303
- GCCGAGCC — lower, -0.0648
- GACACTGA — lower, 0.0506
- AATCGTTG — lower, 0.0316
- CCTTCACC — lower, -0.231
- GGGAGAAC — lower, -0.0542
- CCGACAAG — lower, 0.115
- GGGAGAAA — lower, -0.0502
- TCGACAAA — lower, 0.213
- AGGAGAAC — lower, -0.0513
- CAGAGAAG — lower, -0.0543
- CGGAGAAA — higher, 0.391
- TGGAGAAA — lower, -0.00929
- CGGAGAAG — higher, 0.36
- AGGAGAAG — lower, -0.165
- CGGAGAAC — higher, 0.33
- CCGACAAA — lower, 0.313
